VACV Venus inh: vaccinia inhibition (Venus reporter) | Vaccinia virus Venus reporter expression, fluorescence | Potency, µM (series often up to 36.5 µM), inactives show at the top dose activity change, negative = inhibition, hits mostly inhibitors | hit rate 0.46% among 330,000 | AID 720580; calls by dose curve; tested in A549 cells; note: potency is the fitted concentration of half-maximal effect; nearly all actives have a fitted effect of over 30% in size
TbPYK inhibitor: inhibitors of Trypanosoma brucei pyruvate kinase. TbPYK enzyme, Kinase-Glo Plus ATP luminescence, 45 min. Potency, µM (titrated, usually from 76.8 µM), without a hit: at the highest dose activity, negative = inhibition, actives largely listed as inhibitors. Q57TT1. AID 624173. hit rate 0.12% among 410,000; note: potency is the fitted concentration of half-maximal effect; nearly all actives have a fitted effect of over 50% in size
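Quantitative HTS: titrated library compounds versus trypanosomal pyruvate kinase in TEA buffer (pH 7.2) containing KCl, MgCl2, BSA and Tween-20. Reactions were initiated with ADP, 130 uM final. Kinase-Glo Plus luminescence was read after 45 min at RT.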
LmPK inhibitor: inhibitors of Leishmania mexicana pyruvate kinase; purified LmPK, Kinase-Glo ATP luminescence, 1 h; Potency, µM (top dose mostly 57.5 µM), for inactives: at the top dose activity change, negative = inhibition, most hits filed as inhibitors; Q27686; hit rate 0.37% among 290,000; note: potency is the fitted concentration of half-maximal effect
Target sequence (Q27686 whole entry, looked up): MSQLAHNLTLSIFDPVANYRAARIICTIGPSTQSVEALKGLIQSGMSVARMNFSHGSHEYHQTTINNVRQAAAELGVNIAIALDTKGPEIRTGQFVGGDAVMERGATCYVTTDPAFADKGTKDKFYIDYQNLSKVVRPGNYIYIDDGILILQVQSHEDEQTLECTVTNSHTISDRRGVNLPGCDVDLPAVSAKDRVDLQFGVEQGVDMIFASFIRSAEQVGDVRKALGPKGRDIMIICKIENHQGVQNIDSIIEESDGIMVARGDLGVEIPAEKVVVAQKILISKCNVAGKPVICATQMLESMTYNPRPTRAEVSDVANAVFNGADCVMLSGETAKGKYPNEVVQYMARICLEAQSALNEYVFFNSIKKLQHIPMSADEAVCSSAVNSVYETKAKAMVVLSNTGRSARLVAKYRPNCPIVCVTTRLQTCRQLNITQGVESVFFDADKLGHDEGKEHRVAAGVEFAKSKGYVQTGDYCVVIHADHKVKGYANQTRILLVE
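qHTS format; LmPK 0.1 nM; substrates PEP 0.5 mM and ADP 0.1 mM. One-hour room-temperature incubation, then coupled luciferase luminescence; 0.5 nM enzyme wells mark activation.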
VACV mCherry inh: inhibitors of vaccinia virus infection (mCherry reporter signal); Vaccinia virus mCherry reporter infection, fluorescence; Potency, µM (highest dose often 36.5 µM), for inactives: top-dose activity change, negative = inhibition, hits mostly inhibitors; hit rate 0.63% among 310,000; AID 720579; calls by dose curve; tested in A549 cells; note: potency is the fitted concentration of half-maximal effect; nearly all actives have a fitted effect of over 35% in size
HCMV antiviral: blocks human cytomegalovirus replication. hit rate 4.5% among 410,000. activity change, negative = inhibition, % at 57.5 µM. AID 1259415. HFF cells, HCMV-luciferase reporter, 72 h; active compounds read low; in the data active = activity change below about -60%; inconclusive = no clear call, values can overlap the other calls; inactive = above about -39%
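Compounds were evaluated in HFFs infected with an HCMV luciferase reporter virus (MOI 1 PFU/cell). Luciferase in lysates collected 72 h post infection served as the replication measure.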
Active calls of the source: *; i = inactive; ? = inconclusive; . = no result given; [ ] = dose if it differs, or a comment. This is a sample that favours compounds with a hit; in the whole collection about 5% have one here. Unless noted, calls come from the whole dose curve; as a rule, active = well fitted curve in the direction sought with a large enough effect; inconclusive = small, poorly fitted or top-dose-only effect, or another doubt; inactive = no such curve, though single readings can be large; an effect the other way counts as inactive or inconclusive. % is set by controls: 0 for no effect and ±100 for the full control effect.

SMILES	VACV Venus inh	TbPYK inhibitor	LmPK inhibitor	VACV mCherry inh	HCMV antiviral
C[n+]1ccc(/C=C/c2ccccc2O)c2ccccc21	-13%	-6%	-4%	-12%	-97*
O=C(NC1=NCCS1)Nc1ccccc1	-14%	-5%	?	-10%	70
O=C(c1ccccc1CCc1ccccc1)N1CCOCC1	-7%	1%	0%	-12%	-104*
CCNC(=O)c1ccc(-n2c(-c3ccccc3)cc3c2CCCCC3)cc1	-13%	-4%	.	-8%	-15
COc1ccccc1-n1c(=S)[nH]c2c(sc(=S)n2-c2ccccc2C)c1=O	-11%	?	-1%	-4%	-20
Cc1ccc(-c2nc3ccccc3c(=O)n2-c2cccc(C)n2)cc1	-1%	6%	1%	4%	-85*
CCc1ccc(CN(C)Cc2nc(Cc3ccc(OC)c(OC)c3)no2)nc1	0%	-5%	4%	i	100
COc1ccccc1CN1CC(C(=O)N2CCC(OC)CC2)CCC1=O (stereo unspecified)	-8%	4%	-3%	i	-64*
CCOC(=O)c1ccc2nc(Nc3nc4ccc(F)cc4s3)sc2c1	-9%	-3%	-2%	-3%	-91*
O=C(/C=C/c1ccccc1)NC(=S)Nc1ccccc1O	-18%	7%	-6%	?	-24
CCOC(=O)CN1C(=O)N[C@@H](c2ccccc2)[C@H](C(C)=O)[C@H]1C	-5%	-2%	-3%[11.5 µM]	-1%	-103*
Cc1cc(N/N=C/c2ccccc2O)nc(-c2ccccc2O)n1	-9%	-4%	1%	-19%	31
CCOc1ccc(-c2nc(CSCC(=O)NC3CCN(Cc4ccccc4)CC3)c(C)o2)cc1	?	3%	.	?	-94*
c1ccc2c[n+](CCCCCCCCCC[n+]3ccc4ccccc4c3)ccc2c1	.	.	.	.	-81*
COc1ccccc1NS(=O)(=O)c1ccc2oc(SC3CCOC3=O)nc2c1 (stereo unspecified)	-9%	-11%	4%	.	.
CN(C)c1c(F)cc(C(=O)NC(=O)NCc2cccnc2)cc1F	-7%	-17%	-3%	-23%	23
CC(CC(C#N)(c1ccccc1)c1ccccc1)N(C)C (stereo unspecified)	-11%	6%	.	-3%	12
O=[N+]([O-])c1cc(Cl)ccc1Sc1cccc2cccnc12	-8%	10%	10%	-13%	8
COc1ccc2[nH]cc(C(=O)CCl)c2c1	-4%[7.34 µM]	-7%	-3%	-15%[7.34 µM]	-100*
O=C1OC2(c3ccc(O)cc3Oc3cc(O)ccc32)c2ccccc21	.	4%	.	.	.
C#CCOCCOCCOCCNc1nc(N2CCN(C(=O)CCCCCCCCCCNC(=O)[C@H]([C@@H](C)CC)n3cc(CCCCN=C(N)N)nn3)CC2)nc(N2CCN(C(=O)CCCCCCCCCCNC(=O)[C@@H]([C@H](C)O)n3cc(C)nn3)CC2)n1	?	1%	.	?	.
O=C1C2=C(Nc3ccccc3SC2c2ccccc2C(F)(F)F)c2ccccc21 (stereo unspecified)	-15%	-4%	.	?	-94*
COc1ccc(C(=O)Nc2cccc(NC(C)=O)c2)cc1	-6%	-11%	.	14%	50
Cc1cccc2c1nc(-c1ccccc1)n1nnnc21	.	-1%	0%	.	-60*
C=C1C(=O)OC2C1CCC(C)=C1C(=O)C3OC3(C)C12 (stereo unspecified)	?	-13%	.	11µM*	-78*
SMILES	VACV Venus inh	TbPYK inhibitor	LmPK inhibitor	VACV mCherry inh	HCMV antiviral
CN(C(=O)COc1coc(CN2CCN(c3ccccc3)CC2)cc1=O)c1ccccc1	-15%	-4%	.	-10%	-16
CC(=O)N1CCc2cc(S(=O)(=O)NC(C(=O)Nc3nc(C)cs3)C(C)C)ccc21 (stereo unspecified)	-14%	3%	-10%	-26%	-61*
Cc1ccc(N2C(=O)C(CC(=O)Nc3ccccc3)N(CCC3=CCCCC3)C2=O)cc1 (stereo unspecified)	-11%	7%	.	-19%	40
COc1ccc2c(c1)c1ncn(Cc3ccc(F)cc3)c(=O)c1n2C	-17%	-2%	9%	?	29
CN(C)C(=O)c1cnc(-c2ccccc2)nc1-c1ccccc1	-11%	7%	1%	-6%	-62*
Cc1ccc(Sc2c(C)nn(C(=O)c3ccc(Br)cc3)c2C)cc1	-6%	0%	.	-13%	13
Oc1cc2c(cc1O)[C@H]1c3ccccc3CN[C@H]1CC2	-17%	.	.	-5%	.
Cc1ccc(NC(=O)CS(=O)CC(=O)N(C2CCCC2)C(C)C(=O)NC2CCCCC2)cc1 (stereo unspecified)	-15%	1%	1%	-24%	?
COc1ccccc1C(=O)Nc1nc2ccccc2[nH]1	-10%	10µM*	11µM*	-12%	-76*
COc1ccc(NS(=O)(=O)c2ccc3oc(Nc4ccc5c(c4)OCCO5)nc3c2)cc1	?	-19%	-2%	.	-85*
O=[N+]([O-])c1ccc(Oc2cnc3ccccc3n2)cc1	9%	5%	-3%	i	-63*
COc1ccccc1NS(=O)(=O)c1ccc2oc(SCc3ccc(C#N)cc3)nc2c1	?	14%	2%	?	-84*
COc1ccc2[nH]cc(C(=O)N3CCCCC3)c(=O)c2c1	.	-3%	-1%	.	71
Nc1nc(-c2ccccc2)c(-c2ccc([N+](=O)[O-])cc2)s1	?	-10%	6%	22µM*	?
Cc1ccc(C(=O)c2ccccc2C(=O)OCC(=O)NCCc2ccccc2)cc1	-29%	3%	3%	-11%	-67*
COc1ccc2cc(C(N)=O)c(=Nc3ccccc3)oc2c1	-16%	-1%	-2%	i	?
CC1(C)CCc2cc(-c3ccn(S(=O)(=O)c4ccccc4Cl)n3)ccc2O1	-16%	2%	8%	-12%	?
Cc1cc2cc3c(cc2nc1SCC(=O)N1CCCC1)OCCO3	-12%	-3%	1%	i	-61*
CCOc1ncccc1C(=O)OCC(=O)Nc1ccc(C)c(S(=O)(=O)N2CCOCC2)c1	-17%	0%	8%	-1%	-4
